# Assay outcomes deposited in PubChem by several laboratories.
# Hits are enriched below; roughly 6.2% of the tested compounds scored in any of these assays.
# AHR activator – activates the human aryl hydrocarbon receptor; hit rate 2.5% among 320,000; activation, % at 5 µM; P35869; AID 2796; AHR-responsive luciferase reporter cells, luminescence; in the data active means activation above about 47%;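 further: 0% = vehicle wells and 100% = reference agonist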
# AI-2 QS mod – Vibrio harveyi AI-2 quorum sensing modulation; Vibrio harveyi JMH597 AI-2 luminescence/OD600 ratio, 9 h; hits give low values; strain lacks LuxN and CqsS sensors; 0 = neutral-control median; activity change, % at 7.5 µM; hit rate 0.4% among 300,000; AID 2094; in the data active means activity change below about -75%, passing the limit was not always enough; inconclusive means no clear call, values can overlap the other calls;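 further: luminescence divided by OD600 gain over 9 h not by final OD600 alone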
# H9c2 protect – modulators protecting cardiomyocytes from myocardial damage | H9c2 cardiomyocytes, H2O2 injury protection, ATPLite, 2 h | protection from H2O2 cell death, % at 20 µM | hit rate 0.63% among 360,000;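 active means compounds giving at least 50% protection of heart cells from peroxide-induced death in the single-dose screen, raw or plate-pattern-corrected value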;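 further: 0% = DMSO wells with peroxide and 100% = DMSO wells without peroxide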
# NTR1 ag – agonists of human neurotensin receptor NTR1 | NTR1-U2OS beta-arrestin-GFP spot imaging, agonist mode | activation, % at 20 µM | hit rate 0.17% among 330,000 | AID 493036;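 active means activation at or above 40% of the spot to cytoplasm intensity ratio, with at least 20 cells analyzed; inconclusive means wells under 20 cells, flagged as cytotoxic or low count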;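 further: 0% = DMSO without peptide and 100% = 100 nM NTR1 peptide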
# Target sequence (P30989 whole entry, looked up): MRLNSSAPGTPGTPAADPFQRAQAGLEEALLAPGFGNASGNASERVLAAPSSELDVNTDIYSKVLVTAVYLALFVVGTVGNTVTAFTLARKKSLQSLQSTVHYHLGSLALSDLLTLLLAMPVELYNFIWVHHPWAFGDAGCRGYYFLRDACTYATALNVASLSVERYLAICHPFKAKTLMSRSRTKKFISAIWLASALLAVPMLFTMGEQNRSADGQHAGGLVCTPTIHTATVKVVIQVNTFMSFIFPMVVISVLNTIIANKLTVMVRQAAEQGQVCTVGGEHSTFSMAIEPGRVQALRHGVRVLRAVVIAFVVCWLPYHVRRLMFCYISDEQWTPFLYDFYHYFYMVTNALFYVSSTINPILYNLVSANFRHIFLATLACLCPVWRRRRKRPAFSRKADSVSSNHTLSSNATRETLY
# NR3A LBD binder – NR3A (human) ligand-binding domain modulation; NR3A LBD differential scanning fluorimetry, Tm shift; 0% = protein alone, 100% = glycine-bound protein; Tm shift relative to glycine control, % at 25 µM; hit rate 2.5% among 340,000; AID 1259313;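 active means melting temperature shift of at least 10% of the positive control shift, at one fixed dose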
# Mot1-301 SUMO – blocks SUMOylation pathway, rescuing yeast Mot1-301 growth | S. cerevisiae Mot1-301 growth rescue, ATP luminescence, 38.5C; percent above DMSO median, 100 means doubled | growth rescue, % at 18.8 µM | hit rate 1% among 320,000 | AID 2716;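 active means every valid replicate shows activation above 250% relative to neutral control wells; inactive means the rest, any valid replicate at or below 250%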;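 further: OY570 slx delta 5 strain wells were the positive control but not used for scaling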
# * marks the source's active call; other numbers are inactive results; u = inconclusive; x = no result given.
SMILES,AHR activator,AI-2 QS mod,H9c2 protect,NTR1 ag,NR3A LBD binder,Mot1-301 SUMO
Clc1ccc(-n2nnnc2Sc2ncnc3sccc23)cc1,5.1,13.6,-24.8,5.2,1.3,577.9*
O=C(Nc1oc2ccccc2c(=O)c1-c1ccc(Cl)cc1)c1ccco1,2.5,40.9,4.6,2.3,-1.4,-24.6
Cc1ccc(NC(=O)c2cccc(S(=O)(=O)N3CCN(c4ccccc4)CC3)c2)nc1,0.6,22.9,-8.2,0.8,27.5*,-2.5
Nc1nc(SCc2ccccc2)sc1C(=O)N1CCCCC1,x,x,-6.4,x,x,x
CC(=O)c1ccccc1OCc1ccc(S(=O)(=O)Cc2ccccc2)cc1,1.4,9.5,1.1,1.2,3.6,-9.1
Cc1onc(-c2ccccc2)c1C(=O)c1c[nH]c(C(=O)NCCCN2CCOCC2)c1,0.8,9.6,1.9,1.0,0.9,7.4
O=[N+]([O-])c1ccc(/C=C/C2=NN(c3ccccc3)C(c3ccco3)C2)cc1 (stereo unspecified),-1.2,x,-0.8,x,263.1*,-4.6
CCOCc1cc(CN2CCCC(CNC(=O)c3ccco3)C2)ccc1OC (stereo unspecified),1.4,14.4,3.7,-1.0,-1.1,0.0
CCOc1ccccc1NC(=O)CSc1c(C)n[nH]c1C,5.4,10.9,0.5,-0.3,-0.4,10.0
Cc1cc(NC(=O)C(C)SCC(=O)OCc2ccc(Cl)cc2Cl)no1 (stereo unspecified),1.8,x,11.5,-1.1,-0.8,5.0
CC(C)N(C(=O)[C@H]1CC(CC(=O)NCC23CC4CC(CC(C4)C2)C3)C(=O)N2CCc3c([nH]c4ccccc34)[C@]12C)C(C)C (stereo partly specified),1.0,x,0.2,14.4,-0.5,x
O=C(COC(=O)COc1ccc(Br)cc1)NNC(=O)c1ccccc1,0.3,x,0.1,2.9,-0.3,-32.1
CC(=O)c1c(C)[nH]c(C(=O)OCC(=O)Nc2ccc3[nH]c(=O)[nH]c3c2)c1C,3.0,8.2,1.2,-1.0,20.8*,-2.1
O=C(N/N=C/c1ccc(O)cc1)c1cc(-c2ccc3c(c2)OCO3)n[nH]1,76.2*,9.1,20.9,-1.8,27.7*,-4.6
O=C(Nc1ccc([N+](=O)[O-])cc1Br)c1cc2ccccc2nc1Cl,-1.0,6.6,-8.6,0.8,-2.9,4.2
Cc1cc(C)cc(NC(=O)Nc2ccc3ccccc3n2)c1,56.5*,25.2,-9.0,0.8,1.4,-17.3
Cc1ccc(-c2nc(CN3CCN(C(=O)C4CCCO4)CC3)cs2)cc1 (stereo unspecified),5.4,12.6,-6.8,-0.6,11.1*,-0.6
CN(C)S(=O)(=O)c1cccc(NC(=S)NC23CC4CC(CC(C4)C2)C3)c1,0.4,9.1,-9.6,5.2,10.3*,-20.1
O=C(CCc1nc2ccccc2c(=O)[nH]1)Nc1nc(-c2cccs2)cs1,24.7,15.2,64.7*,2.0,x,5.0
CCCCc1ccc(N2C(=NC(=O)C3CCCO3)SC3CS(=O)(=O)CC32)cc1 (stereo unspecified),3.2,10.5,3.9,0.6,-0.7,-11.8
CCc1ccc2oc(-c3cc(N)ccc3O)nc2c1,73.5*,-1.3,-30.1,1.5,-5.0,-10.0
CC(C)NC(=O)C1(C)CCCN1C(=O)c1cc(C#N)cs1 (stereo unspecified),x,x,1.9,x,x,x
CCCCNC(=S)N(CCO)Cc1cc2cc3c(cc2[nH]c1=O)OCCO3,14.6,15.9,6.9,-1.6,-0.7,2.9
Cc1ccc(NC2CCCN(C(=O)CN3C(=O)c4ccccc4C3=O)C2)cc1C (stereo unspecified),23.1,-32.9,6.2,-0.2,-1.2,6.9
Cc1cc(C)n(C(=O)CNc2ccccc2Cl)n1,-0.8,24.1,1.5,1.1,-1.0,-7.8
SMILES,AHR activator,AI-2 QS mod,H9c2 protect,NTR1 ag,NR3A LBD binder,Mot1-301 SUMO
CCn1ncc(S(=O)(=O)NCc2ccccc2Cl)c1C,-1.1,7.2,-0.5,-0.2,0.7,-16.5
COc1ccccc1OCc1cc(C(=O)N(C)CCC2CCCCO2)no1 (stereo unspecified),52.8*,8.8,-1.7,0.2,-0.9,-6.1
CN(C)CCNc1ccc2ncn3c4ccc(O)cc4c(=O)c1c23,x,x,0.9,x,2.4,x
Nc1ccc2oc(-c3ccccc3Cl)nc2c1,-11.6,18.1,-10.9,1.8,-2.9,94.4
O=C(O)Cc1cn(-c2ccccc2)nc1-c1ccccc1,3.1,39.8,-1.3,1.1,-1.6,4.1
Cc1ccsc1C(=O)N1CCCC(N(C)Cc2ccccc2)C1 (stereo unspecified),-0.4,7.9,-1.4,-0.3,-3.0,281.9
O=c1c2ccccc2nnn1CSc1ccccc1,60.4*,1.5,1.5,1.3,-5.0,7.7
CCc1ccccc1NC(=O)C1(S(=O)(=O)c2ccc(C)cc2)CC1,2.8,6.9,-1.1,-2.2,0.5,4.0
COc1ccc(/C=N/NC(=O)c2cc(OC)c(OC)c(OC)c2)cc1CN1CCc2cc(OC)c(OC)cc2C1C (stereo unspecified),-0.3,16.1,66.1*,0.0,-1.5,79.7
Fc1ccc(NC(=S)Nc2cc(-c3ccccc3)[nH]n2)cc1Cl,53.5*,-46.7,-12.3,14.7,26.3*,x
CC1(C)CC(=O)C2=C(C1)N(Cc1ccco1)C(=O)C2(O)C(F)(F)F (stereo unspecified),-0.1,-1.0,10.2,-0.1,68.5*,5.2
NS(=O)(=O)c1cccc(NS(=O)(=O)c2ccc(/C=C/C(=O)OCC(=O)c3ccc(Br)cc3)cc2)c1,1.2,34.9,-4.8,5.3,-0.6,-9.1
Cc1nn(C(C)C(=O)Nc2ccc3c(c2)OCO3)c(C)c1[N+](=O)[O-] (stereo unspecified),76.0*,9.0,-6.0,0.8,0.0,15.1
CCOC(=O)C1CSC(CC(=O)Nc2ccc(OC(F)(F)F)cc2)C(=O)N1 (stereo unspecified),-1.8,24.6,-3.5,0.5,3.6,14.4
O=c1c2c(-c3cccs3)csc2ncn1/N=C/c1ccc(OC(F)F)cc1,56.3*,0.9,3.2,5.2,-6.5,11.7
COc1ccc(CNC(=O)CCc2ccc(S(=O)(=O)N3CCCCCC3)cc2)cc1OC,x,x,2.2,-0.4,3.3,x
O=C(N/N=C/c1ccco1)c1cc(-c2ccccc2)n[nH]1,2.9,3.5,6.2,-1.6,-4.9,-34.8
NC(=O)c1cccc(Nc2nc(C(N)C3CCCCC3)cs2)n1 (stereo unspecified),x,x,49.3,x,x,x
CN(Cc1c(C(=O)N/N=C/c2ccccc2)nnn1-c1nonc1N)c1ccccc1,0.5,-10.3,-5.0,2.3,19.5*,-25.4
Cn1ccsc1=NC(=O)c1ccc(Cl)c([N+](=O)[O-])c1,68.0*,3.3,-12.9,-0.4,-1.3,-11.7
COc1ccc(NC(=O)c2ccc(NC(=O)c3ccco3)cc2)c(OC)c1,5.7,14.1,5.6,1.0,1.1,-7.6
CCn1nnnc1SCC(=O)NCc1ccc2c(c1)OCO2,2.6,3.1,3.9,-0.3,-1.1,x
O=C(Nc1ccc2ccccc2c1)c1cccc(F)c1,8.1,23.2,-10.2,2.5,20.2*,10.7
Cc1cnc(C(=O)OCC(=O)Nc2ccc(Br)c(C)c2)cn1,1.9,x,2.9,-3.2,12.4*,-5.4
CCC(Sc1ncccc1Nc1ccccn1)C(=O)O (stereo unspecified),-0.5,0.1,8.3,0.0,-1.4,-22.0
COc1ccc(NC(=O)c2cc(-c3ccccn3)nc3ccccc23)cc1S(=O)(=O)N(C)C,11.1,x,89.2*,1.7,-0.3,-2.7
CC(=O)Nc1ccc(NC(=O)CSc2nnc(NC(=O)c3ccco3)s2)cc1,-1.2,12.7,-6.8,0.8,15.9*,-7.8
